Data on 17 compounds can be found in PubChem BioAssay (NCI).

About 83,000 compounds went through this panel and 20% of them were active in at least one assay; those are over-represented in the sample as a whole.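 How to read the values: 0–100, growth inhibition (40 = 60% inhibited); 0, no net growth; -100 to 0, cell death (-40 = 40% of starting cells died; -100 = all dead).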 Values without a mark were called inactive. Calls of active or inactive are those of the source. Rule for the calls: active = growth percent below 10; inactive = the rest.

Test systems include T-47D breast; BT-549 breast; MDA-MB-435 melanoma; SW-620 colon; MCF7 breast; HCT-116 colon; HCC-2998 colon; KM12 colon.
Test in all cases: NCI-60 one-dose screen, 48 h (100 = growth as untreated, 0 = no growth, -100 = all killed)
Common to all, as to details: 10 µM unless noted

Regarding `CCCCCCCCCCCCOC(=N)N(C)C`, the growth in the experiment with T-47D breast is 89.9%; in the experiment with BT-549 breast, 96.7%; in the experiment with MDA-MB-435 melanoma it was 97.4%; with SW-620 colon, 98.8%; in the experiment on MCF7 breast, 94.1%; in the experiment with HCT-116 colon, 87.6%. For the same compound, the growth in the experiment with HCC-2998 colon and in the experiment with KM12 colon was 101% throughout.
Turning to `CCCCCCCCC(=O)Nc1ccc(O)cc1`, the growth in the experiment with T-47D breast is 88.7%; with BT-549 breast, 80.5%; in the experiment with MDA-MB-435 melanoma it was 98.3%; in the experiment with SW-620 colon, 103%; in the experiment on MCF7 breast, 97.9%; in the experiment with HCT-116 colon it was 101%. The growth in the experiment on HCC-2998 colon was 83.7%; in the experiment with KM12 colon it was 90.9%.
`COc1cc2ncnc(-n3ncc4cc(NC(=O)Nc5ccc(Cl)c(C)c5)ccc43)c2cc1OC`: the growth in the experiment on T-47D breast is 72%; with BT-549 breast, 89.7%; in the experiment on MDA-MB-435 melanoma it was 93.8%; with SW-620 colon it was 120%; in the experiment with MCF7 breast it was 72.7%; in the experiment on HCT-116 colon, 81.5%. In addition, the growth in the experiment on HCC-2998 colon was 100%; with KM12 colon, 25.8%.
`[2H]c1nc(=Nc2cc(NC(=O)C=C)c(N(C)CCN(C)C)cc2OC)[nH]c(-c2cn(C([2H])([2H])[2H])c3ccccc23)c1[2H]`: the growth was 33% with T-47D breast; 62.9% in the experiment on BT-549 breast; 22.2% with MDA-MB-435 melanoma; 21.1% in the experiment with SW-620 colon; 23.4% in the experiment with MCF7 breast; 13.7% with HCT-116 colon. The growth was 51% in the experiment on HCC-2998 colon and 65.3% in the experiment with KM12 colon.
Regarding `CC(=O)CCS(=O)c1ccccc1` (stereo not drawn), the growth is 100% with T-47D breast; 119% with BT-549 breast; 111% with MDA-MB-435 melanoma; 98% with SW-620 colon; 91.6% in the experiment on MCF7 breast; 102% with HCT-116 colon. The growth with HCC-2998 colon was 91.7%; in the experiment with KM12 colon, 97.9%.
Consider `CCOC(=O)CCCCCCCCC(=O)OCC`, for which the growth in the experiment on T-47D breast was 89.6%; with BT-549 breast, 109%; in the experiment on MDA-MB-435 melanoma it was 112%; in the experiment with SW-620 colon it was 107%; in the experiment with MCF7 breast it was 102%; with HCT-116 colon, 110%. Also, the values for the growth in the experiment on HCC-2998 colon and in the experiment with KM12 colon were 98.4% and 105%, respectively.
In the case of `O=C(/C(Br)=C/c1ccccc1)c1ccccc1`, the growth with T-47D breast was -31.7% (active); in the experiment on BT-549 breast, 95.8%; in the experiment on MDA-MB-435 melanoma, -11.2% (active); in the experiment on SW-620 colon it was -77.3% (active); in the experiment with MCF7 breast, 0.441% (active); with HCT-116 colon, -100% (active). Moreover, the growth was 94% in the experiment on HCC-2998 colon and 53.3% with KM12 colon.
Consider `CCOC(=O)CSSCC(=O)OCC`, for which the growth in the experiment with T-47D breast was 94.4%; in the experiment on BT-549 breast, 110%; with MDA-MB-435 melanoma, 99.4%; in the experiment with SW-620 colon it was 111%; in the experiment on MCF7 breast, 95.2%; in the experiment on HCT-116 colon, 108%. In addition, the growth in the experiment on HCC-2998 colon is 108%; with KM12 colon, 105%.
With `O=P(OCCCl)(OCCCl)C(O)c1ccccc1Cl` (stereo not drawn), the growth in the experiment with T-47D breast was 98.2%; in the experiment with BT-549 breast, 107%; in the experiment on MDA-MB-435 melanoma it was 102%; with SW-620 colon, 111%; with MCF7 breast it was 99%; with HCT-116 colon it was 107%. Further, the growth in the experiment on HCC-2998 colon was 106%; in the experiment with KM12 colon it was 104%.
For `CCn1cnc(C[C@H](NC(=O)[C@@H](NC(=O)Nc2cc(C(F)(F)F)cc(C(F)(F)F)c2)C(C)(C)C)C(=O)OC)c1`, the growth in the experiment on T-47D breast was -58% [100 µM] (active); in the experiment with BT-549 breast, -86.2% [100 µM] (active); in the experiment on MDA-MB-435 melanoma, -90.7% [100 µM] (active); with SW-620 colon, -60% [100 µM] (active); in the experiment on MCF7 breast, -62% [100 µM] (active); in the experiment with HCT-116 colon it was -81% [100 µM] (active). Moreover, in the experiment on HCC-2998 colon, the growth was -89.3% [100 µM] (active).
For the compound `CCC(C)CC(N)O` (stereo not drawn), the growth in the experiment with T-47D breast was 137%; in the experiment on BT-549 breast, 108%; in the experiment with MDA-MB-435 melanoma it was 104%; with SW-620 colon, 108%; in the experiment on MCF7 breast, 101%; in the experiment on HCT-116 colon, 111%. Further, the growth in the experiment on HCC-2998 colon was 112%; in the experiment on KM12 colon, 102%.
`CCC(C)[C@H](NC(=O)Nc1cc(C(F)(F)F)cc(C(F)(F)F)c1)C(=O)N[C@@H](Cc1cn(C)cn1)C(=O)OC` (stereo partly drawn): the growth in the experiment on T-47D breast is -63.1% [100 µM] (active); with BT-549 breast, -94.5% [100 µM] (active); with MDA-MB-435 melanoma, -91.6% [100 µM] (active); in the experiment with SW-620 colon it was -58.3% [100 µM] (active); in the experiment with MCF7 breast, -60.1% [100 µM] (active); with HCT-116 colon it was -93.1% [100 µM] (active). Further, the growth with HCC-2998 colon is -89.9% [100 µM] (active).
In the case of `COC(=O)c1cc(Nc2ccc(O)c3c2C(=O)c2c([N+](=O)[O-])ccc(O)c2C3=O)cc(C(=O)OC)c1`, the growth was 68.9% with T-47D breast; 44.7% with BT-549 breast; -84.4% (active) in the experiment with MDA-MB-435 melanoma; 13.1% with SW-620 colon; 33.3% in the experiment with MCF7 breast; 36.1% in the experiment on HCT-116 colon. For the same compound, the growth is 36.3% with HCC-2998 colon and 88.7% in the experiment with KM12 colon.
For the compound `Cc1nnc(-c2cc3c(ccc4ccccc43)oc2=O)c2cn(-c3ccc(Cl)cc3)nc12`, the growth was 76.2% with T-47D breast; 105% in the experiment on BT-549 breast; 107% with MDA-MB-435 melanoma; 99.3% in the experiment with SW-620 colon; 80.1% with MCF7 breast; 85.6% in the experiment with HCT-116 colon. In addition, the growth is 97.3% in the experiment on HCC-2998 colon and 94.4% with KM12 colon.
Consider `Cc1ccc(NCc2cn(-c3ccc(C(=O)O)cc3)nc2-c2ccc(C(=O)O)cc2)cc1`, for which the growth in the experiment with T-47D breast is 98.6%; in the experiment with BT-549 breast it was 108%; in the experiment on MDA-MB-435 melanoma, 107%; with SW-620 colon, 110%; in the experiment with MCF7 breast, 93.6%; with HCT-116 colon it was 100%. The growth with HCC-2998 colon was 101%; in the experiment with KM12 colon, 93.9%.
Consider `[N-]=[N+]=Nc1ncc(-c2ccc(C(F)(F)F)cc2)c(NC2CCCCCC2)n1`, for which the growth in the experiment with T-47D breast is 21.3% [100 µM]; with BT-549 breast, 45.4% [100 µM]; with MDA-MB-435 melanoma it was 19.1% [100 µM]; in the experiment on SW-620 colon it was 27.2% [100 µM]; with MCF7 breast, 16.3% [100 µM]; with HCT-116 colon it was 16% [100 µM]. In addition, in the experiment on HCC-2998 colon, the growth was 39.7% [100 µM].
Take `COc1cc(-c2cc3cnccc3c3nc(N)c4ccncc4c23)cc(OC)c1OC`: the growth is 37.5% in the experiment on T-47D breast; 42.2% with BT-549 breast; 4.6% (active) with MDA-MB-435 melanoma; 46.8% with SW-620 colon; 29.8% in the experiment on MCF7 breast; 35.1% with HCT-116 colon. Besides, the results for the growth in the experiment with HCC-2998 colon and in the experiment on KM12 colon were 70.1% and 48.1%, respectively.
